Screening data: PubChem, Center for Chemical Genomics, University of Michigan
Dicer inh: human Dicer pre-microRNA cleavage inhibition | Q9UPY3 | cat-ELCCA pre-miR-21 Dicer processing, chemiluminescence; active compounds read high | z-score at 25 µM | 47,000 tested, 6% active; in the data active = z-score above about 3, passing the limit was not always enough;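 note: plate controls were vehicle for no effect and no enzyme for full effect; higher signal means more uncleaved substrate so more Dicer inhibition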
* hit, by the source's call. Many of the other results were omitted from the sample, so hits are more common in it than they were.

What do the screens show for `Oc1ccccc1OCCOc1ccccc1O`?
Dicer inh: -7

Results for Cc1oc2cc(O)ccc2c(=O)c1-c1ccc2c(c1)OCCO2 ?
Dicer inh: 5.5*

How did CCOC(=O)c1ccc2nc(-n3cccc3)sc2c1 do in these assays?
Dicer inh: 1.7

What do the screens show for `COc1ccc(-c2cc(C(=O)O)c3ccccc3n2)cc1OC`?
Dicer inh: 1.7

How did O=c1[nH]cnc2c1oc1nc(-c3ccc(Cl)cc3)cc(-c3ccco3)c12 do in these assays?
Dicer inh: 6.5*

How did O=C(O)CCC(=O)N1CCCc2ccccc21 do in these assays?
Dicer inh: 2.3

How did Cn1cc(C(/C=C/c2ccc([N+](=O)[O-])o2)c2cn(C)c3ccccc23)c2ccccc21 do in these assays?
Dicer inh: 1.7

Results for COc1ccc(C2Nc3ccc(C)cc3-c3cc(C)nn32)cc1OC (configuration not stated) ?
Dicer inh: 2.7

Results for Cc1cc(C)c(NC(=O)C(C)Sc2nc3c(c(=O)n(C)c(=O)n3C)n2C)c(C)c1 (configuration not stated) ?
Dicer inh: -1.1

How did O=C(NCc1ccco1)C1CCCN1S(=O)(=O)c1ccc2ccccc2c1 (configuration not stated) do in these assays?
Dicer inh: -0.9

Results for Cc1ccc2nc(Cc3ccc(N)cc3)oc2c1 ?
Dicer inh: 0.81

How did COc1cc(NC(=S)Nc2cccc(C)n2)c(OC)cc1Cl do in these assays?
Dicer inh: -0.1

How did NC(=O)c1c(NC(=O)c2ccc(S(=O)(=O)N3CCCC3)cc2)sc2c1CCCC2 do in these assays?
Dicer inh: 3.4*

What do the screens show for `Cc1c(S(=O)(=O)Nc2ccc3[nH]ccc3c2)sc2ccc(Cl)cc12`?
Dicer inh: 3.5*

Results for CC1CCCCN1C(=O)c1nn2c(c1Br)NC(c1cccs1)CC2C(F)(F)F (configuration not stated) ?
Dicer inh: 1

Results for c1csc(-c2nnc(N3CCOCC3)c3ccccc23)c1 ?
Dicer inh: 0.89

Results for Cc1c(C)c(C)c(S(=O)(=O)Nc2cc(Cl)cc(Cl)c2)c(C)c1C ?
Dicer inh: 0.7

Results for C/C(=N\N=C(/N)SCc1cc(F)cc2c1OCOC2)c1ccc(C)nc1 ?
Dicer inh: -1.3

What do the screens show for `CCCOc1ccccc1C1C(C(=O)OCC)=C(C)Nc2nnnn21` (configuration not stated)?
Dicer inh: -0.59

Results for COC(=O)c1cc(O)c(C(=O)OC)s1 ?
Dicer inh: -1

Results for Cc1nc2nc[nH]n2c(=O)c1CCO ?
Dicer inh: -1.5

How did CN(C)/C=C1\N=C(c2cccnc2Oc2ccc(Cl)cc2)OC1=O do in these assays?
Dicer inh: 19*

Results for Cc1ccc(C)n1-c1ccc(Cl)cc1C(=O)O ?
Dicer inh: 12*

What do the screens show for `O=C1Nc2c(S(=O)(=O)N3CCOCC3)cc(S(=O)(=O)N3CCOCC3)c3cccc1c23`?
Dicer inh: 0.07

What do the screens show for `S=c1[nH]nc2nc3c4ccccc4c4ccccc4c3nn12`?
Dicer inh: 4.9*

What do the screens show for `CC(C)n1cc(-c2nc(-c3ccc(Cl)cc3)cs2)c(=O)n(Cc2ccccc2)c1=O`?
Dicer inh: -0.66

How did CN1C(=O)c2cccc3c(S(=O)(=O)NCCCCCC(=O)O)ccc1c23 do in these assays?
Dicer inh: -1.6

Results for Cn1cnnc1SCC(=O)N1c2ccccc2CCc2ccccc21 ?
Dicer inh: 0.92

Results for CCOC(=O)c1ccc(Oc2nc(NC)nc(SC)n2)cc1 ?
Dicer inh: 5.6*

How did CC(C)(C)OC(=O)C(C)(C)ONC(=O)Nc1ccc(Cl)cc1Cl do in these assays?
Dicer inh: -1.3

What do the screens show for `Cc1nnc(N2C(=O)C(O)=C(C(=O)c3cccs3)C2c2ccc(Cl)cc2)s1` (configuration not stated)?
Dicer inh: 0.95

What do the screens show for `C=CCN1C(=O)C2(/C(=C(/O)c3ccc(OCC)cc3)C(=O)C(=O)N2CCN(C)C)c2ccccc21` (configuration not stated)?
Dicer inh: -0.01

Results for Cc1ccc(-c2nc(NC(=O)CSc3nnc4ccccn34)ns2)cc1 ?
Dicer inh: 1.6

Results for CC(=O)c1cnc2cc(C3CC3)nn2c1C ?
Dicer inh: 0.75

Results for CN(C)CCCN1C(=O)C(=O)/C(=C(/O)c2ccc(Cl)cc2)C1c1ccc(F)cc1 (configuration not stated) ?
Dicer inh: 2.2

Results for O=C(Nc1cccc(C(F)(F)F)c1)Nc1nnc(C2CC2)s1 ?
Dicer inh: 0.06

How did CC(C)c1cc(Oc2ccc([N+](=O)[O-])cn2)cc(C(C)C)c1 do in these assays?
Dicer inh: -0.38

Results for COC(=O)c1sc(-c2ccc(C(C)(C)C)cc2)cc1NS(=O)(=O)c1cn(C)cn1 ?
Dicer inh: 3

Results for O=C(Cn1nc(C(F)(F)F)c2c1CCC2)Nc1ccc(-n2cccc2)c(Cl)c1 ?
Dicer inh: 0.53

What do the screens show for `O=C(O)CN1C(c2ccccc2O)Nc2ccc(Br)cc2C1c1ccccc1` (configuration not stated)?
Dicer inh: 3.1*

Results for COc1ccc(C(=O)c2oc3ccc(Cl)cc3c2N)cc1 ?
Dicer inh: 0.05

How did CS(=O)(=O)c1scc(-c2ccc(Cl)cc2)c1C#N do in these assays?
Dicer inh: -0.65

Results for CCc1n(CC)c2ccccc2[n+]1CC(O)COc1ccc(F)cc1 (configuration not stated) ?
Dicer inh: 5*

Results for O=C1C(=O)N(CN2CCc3ccccc3C2)c2ccc(Br)cc21 ?
Dicer inh: -2.5

Results for Cc1ccc(S(=O)(=O)NNC(=S)Nc2ccc(Br)c(C)c2)cc1 ?
Dicer inh: 2.6

What do the screens show for `Cc1ccnc(NC(c2ccccc2C)c2ccc3cccnc3c2O)c1` (configuration not stated)?
Dicer inh: 2.1

What do the screens show for `O=S(=O)(Nc1n[nH]c2cccc(Cl)c12)c1ccc(Cl)cc1`?
Dicer inh: -0.27

What do the screens show for `COc1ccc(NC(=O)N=S2CCN(S(=O)(=O)c3ccc(Cl)cc3)CC2)cc1`?
Dicer inh: -0.71

How did COc1cc(S(=O)(=O)Nc2ccccn2)ccc1Br do in these assays?
Dicer inh: -0.27

How did CCCCC(=O)N(c1ccc2oc(=O)sc2c1)S(=O)(=O)c1cccs1 do in these assays?
Dicer inh: -3.9

How did Cc1ccc(C2Nn3c(C)nnc3SC2C(=O)NCC2CCCO2)cc1 (configuration not stated) do in these assays?
Dicer inh: -0.76

How did Cc1cc(C)c(C(=O)Nc2ccccc2)c(CC(C)(C)C(=O)O)c1 do in these assays?
Dicer inh: 4.7*

What do the screens show for `CCOc1ccc(C2C(C(=O)OC(C)C)=C(C)Nc3nc4ccccc4n32)cc1` (configuration not stated)?
Dicer inh: 0.81

How did OC(CNCc1ccc(C(F)(F)F)cc1)Cn1ccc(C(F)(F)F)n1 (configuration not stated) do in these assays?
Dicer inh: -0.21

Results for S=C(NCC1CC1)N/N=C/c1ccccc1Cl ?
Dicer inh: 19

Results for O=C(Oc1ccc2oc(=O)sc2c1)c1ccc(Br)cc1 ?
Dicer inh: -0.22
